The nature of assay [1]: qHTS profiling for inhibitors of Plasmodium falciparum proliferation (AID 504749). Also: nearly all actives have a fitted effect of over 60% in size.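 As to activity, negative = inhibition: 0% = DMSO vehicle and full inhibition = artemisinin control.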 The conditions noted are these: P. falciparum in erythrocytes, SYBR Green DNA, 72 h. The method, boiled down:
(§1)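 P. falciparum-infected erythrocytes (0.3% parasitemia, 2.5% hematocrit final) were exposed to compounds for 72 h at 37 C in 5% CO2, then lysed with SYBR Green buffer overnight at room temperature; parasite DNA fluorescence was normalized to artemisinin and DMSO controls.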

A further assay relates to 3D7. The assay is described as above. Conditions: P. falciparum in erythrocytes, SYBR Green DNA, 72 h; series mostly up to 28.7 µM. The method, boiled down:
as §1

The next assay deals with 7G8. The assay is described as above. Conditions: P. falciparum in erythrocytes, SYBR Green DNA, 72 h; series mostly up to 28.7 µM. The method, boiled down: as §1
Another assay deals with AA1029. The description is as above. Conditions: P. falciparum in erythrocytes, SYBR Green DNA, 72 h; series mostly up to 28.7 µM. The method, boiled down: as §1
Another assay has as its system AS120. The description is as above. The conditions noted are these: P. falciparum in erythrocytes, SYBR Green DNA, 72 h; series mostly up to 28.7 µM. The method in brief:
as §1

Another assay has as its system ATS189. Described as above. The conditions noted are these: P. falciparum in erythrocytes, SYBR Green DNA, 72 h; series mostly up to 28.7 µM. The method in brief: as §1
Another assay has as its system ATS95. Described as above. The conditions noted are these: P. falciparum in erythrocytes, SYBR Green DNA, 72 h; series mostly up to 28.7 µM. The method, boiled down: as §1
Another assay concerns C2A. The description is as above. Conditions: P. falciparum in erythrocytes, SYBR Green DNA, 72 h; series mostly up to 28.7 µM. The method, boiled down: as §1
The test system of a further assay is CP185. The description is as above. Conditions: P. falciparum in erythrocytes, SYBR Green DNA, 72 h; series mostly up to 28.7 µM. The method in brief:
as §1

The test system of a further assay is CP191. The assay is described as above. The conditions noted are these: P. falciparum in erythrocytes, SYBR Green DNA, 72 h; series mostly up to 28.7 µM. The method in brief:
as §1

Setting [2] is: at 28.7 µM (top of the series), parasite line A.
[3] abbreviates: at 28.7 µM (top of the series), parasite line B.
Setting [4] is: at 12.8 µM (top of the series), parasite line A.
Setting [5] is: at 12.8 µM (top of the series), parasite line B.

The text below walks through data of PubChem BioAssay (NCATS).

Inconclusive results are not listed. A number with no mark means an inactive call. Active and inactive are the calls of the source. Calls follow the shape of the dose curve; as a rule, active = well fitted inhibition curve with a large enough effect; inconclusive = small, poorly fitted or top-dose-only effect; inactive = flat fitted curve, though single readings scatter.
Potency is read from the fitted curve at half-maximal effect.

For the compound `CC1(C)CCC(NC(=O)[C@@H](N)CCC(=O)O)CC1`, the values for the activity, negative = inhibition in assay [1] (setting [2]) and in assay [1] (setting [3]) were 2.48% and 10.3%, respectively. The Potency result in the assay with 3D7, in the assay on 7G8, in the assay on AA1029, in the assay on AS120, with ATS189 and with ATS95 was “inactive” each time. The Potency entry with C2A, in the assay on CP185 and in the assay with CP191 was “inactive” throughout.

As for `COc1ccc(/C=C/C(=O)c2ccc(OC)cc2OC)cc1`, the Potency in [1] (parasite line A) is 3.16 µM (active); in assay [1] (parasite line B), 8.91 µM (active); in the assay with 3D7, 10 µM (active); with 7G8 it was 5.01 µM (active); in the assay on AA1029, 6.31 µM (active); in the assay with AS120, 8.91 µM (active). For the same compound, the Potency with ATS189 is 5.62 µM (active); with ATS95, 11.2 µM (active); with C2A, 11.2 µM (active); in the assay on CP185, 8.91 µM (active); in the assay on CP191, 3.16 µM (active).

Consider `Oc1c(Cl)cc(Cl)cc1Sc1cc(Cl)cc(Cl)c1O`, for which the activity, negative = inhibition in assay [1] (setting [2]) is -0.752%; in assay [1] (setting [3]), -1.75%. Besides, the Potency entry in the assay with 3D7, with 7G8, in the assay on AA1029, in the assay on AS120, in the assay on ATS189 and with ATS95 was “inactive” in each case. In addition, the Potency result in the assay with C2A, with CP185 and in the assay on CP191 was “inactive” throughout.

As to `COc1ccc(CCN2CCC(Nc3nc4ccccc4n3Cc3ccc(F)cc3)CC2)cc1`, the Potency in assay [1] (parasite line A) was 1.41 µM (active); in assay [1] (parasite line B), 2.24 µM (active); in the assay on 3D7, 1.78 µM (active); in the assay with 7G8 it was 2.24 µM (active); with AA1029, 3.55 µM (active); with AS120, 3.55 µM (active). Further, the Potency with ATS189 was 4.47 µM (active); in the assay with ATS95 it was 3.98 µM (active); in the assay with C2A, 2.51 µM (active); with CP185, 3.55 µM (active); in the assay on CP191 it was 2.24 µM (active).

With `C[C@]12CC[C@@H]3c4ccc(O)cc4CC[C@H]3[C@@H]1CC[C@@H]2O`, the results for the activity, negative = inhibition in [1] (setting [2]) and in [1] (setting [3]) were 14.2% and 10.8%, respectively. Further, the Potency entry in the assay on 3D7, in the assay on 7G8, in the assay on AA1029, with AS120, with ATS189 and with ATS95 was “inactive” each time. Further, the Potency entry in the assay with C2A, with CP185 and in the assay on CP191 was “inactive” each time.

With `COc1c2occc2c(OC)c2c(=O)cc(C)oc12`, the figures for the activity, negative = inhibition in assay [1] (setting [4]) and in assay [1] (setting [5]) were 5.55% and 4.52%, respectively. Also, the Potency entry with 3D7, in the assay with 7G8, in the assay with AA1029, with AS120, in the assay with ATS189 and in the assay with ATS95 was “inactive” throughout. In addition, the Potency entry in the assay on C2A, with CP185 and with CP191 was “inactive” in each case.

Consider `COc1c(C)c2c(c(O)c1C/C=C(\C)CCC(=O)O)C(=O)OC2`, for which the Potency was 3.16 µM (active) in assay [1] (parasite line A); 3.55 µM (active) in [1] (parasite line B); 3.55 µM (active) in the assay on 3D7; 2.51 µM (active) with 7G8; 2.51 µM (active) in the assay on AA1029; 3.16 µM (active) in the assay on AS120. Moreover, the Potency in the assay on ATS189 was 2.51 µM (active); in the assay with ATS95, 3.16 µM (active); in the assay with C2A it was 2.82 µM (active); in the assay on CP185, 3.16 µM (active); in the assay on CP191 it was 2.82 µM (active).

With `NCCCC[C@H](N[C@@H](CCc1ccccc1)C(=O)O)C(=O)N1CCC[C@H]1C(=O)O`, the activity, negative = inhibition in [1] (setting [4]) is 2.09%; in [1] (setting [5]), 0.712%. For the same compound, the Potency entry in the assay on 3D7, with 7G8, with AA1029, with AS120, with ATS189 and in the assay on ATS95 was “inactive” each time. For the same compound, the Potency result in the assay on C2A, in the assay with CP185 and in the assay with CP191 was “inactive” in each case.

As to `Cc1c(C)n(CCN(C)C)c2ccc(C(=O)OCCN(C)C)cc12`, the activity, negative = inhibition in [1] (setting [2]) is -7.71%; in assay [1] (setting [3]), -8.88%. Moreover, the Potency result in the assay with 3D7, with AA1029, in the assay on AS120, in the assay with ATS189, with ATS95 and with C2A was “inactive” in each case. The Potency result in the assay with CP185 and in the assay with CP191 was “inactive” in each case. Besides, in the assay with 7G8, the Potency is 8.91 µM (active).

On to `COc1cc(NS(C)(=O)=O)ccc1Nc1c2ccccc2nc2ccccc12`, for which the Potency in assay [1] (parasite line A) is 2 µM (active); in assay [1] (parasite line B) it was 3.16 µM (active); in the assay with 3D7 it was 2 µM (active); in the assay with 7G8, 1.26 µM (active); in the assay on AA1029, 3.55 µM (active); with AS120, 2.24 µM (active). Besides, the Potency in the assay on ATS189 was 3.98 µM (active); in the assay with ATS95, 3.55 µM (active); in the assay on C2A, 1.78 µM (active); with CP185, 4.47 µM (active); in the assay on CP191 it was 0.794 µM (active).

`O=C(COc1ccc(Cl)cc1)N1CCN(Cc2ccc3c(c2)OCO3)CC1`: the activity, negative = inhibition is 11% in [1] (setting [2]) and 10.8% in assay [1] (setting [3]). Moreover, the Potency entry in the assay on 3D7, in the assay with 7G8, in the assay with AA1029, in the assay on AS120, in the assay with ATS189 and with ATS95 was “inactive” throughout. Besides, the Potency result in the assay with C2A, with CP185 and in the assay on CP191 was “inactive” each time.

As for `CCCCOc1ccc(C(=O)CCN2CCCCC2)cc1`, the values for the activity, negative = inhibition in [1] (setting [4]) and in assay [1] (setting [5]) were 2.86% and -20.7%, respectively. Moreover, the Potency result with 3D7, in the assay with 7G8, with AA1029, in the assay on AS120, with ATS189 and in the assay on ATS95 was “inactive” in each case. The Potency entry with C2A, in the assay on CP185 and in the assay with CP191 was “inactive” in each case.

On to `CC(C)(CO)[C@@H](O)C(=O)NCCCO`, for which the activity, negative = inhibition in assay [1] (setting [2]) is 10.4%; in assay [1] (setting [3]) it was -1.02%. For the same compound, the Potency entry with 3D7, in the assay on 7G8, with AA1029, in the assay with AS120, in the assay with ATS189 and in the assay with ATS95 was “inactive” in each case. For the same compound, the Potency result with C2A, in the assay with CP185 and in the assay on CP191 was “inactive” each time.

As for `CCC(=O)c1c(O)cc(O)cc1O`, the figures for the activity, negative = inhibition in [1] (setting [2]) and in assay [1] (setting [3]) were -1.33% and 0.647%, respectively. Moreover, the Potency entry with 3D7, in the assay with 7G8, in the assay with AA1029, in the assay with AS120, in the assay with ATS189 and with ATS95 was “inactive” throughout. Also, the Potency result with C2A, with CP185 and in the assay on CP191 was “inactive” in each case.

As to `CC(O)(P(=O)(O)O)P(=O)(O)O`, the activity, negative = inhibition in [1] (setting [2]) was 10.5%; in assay [1] (setting [3]), 4.89%. Besides, the Potency entry with 3D7, in the assay on 7G8, in the assay with AA1029, in the assay on AS120, in the assay on ATS189 and in the assay on ATS95 was “inactive” in each case. Further, the Potency entry with C2A, in the assay on CP185 and in the assay on CP191 was “inactive” in each case.

Consider `C[C@H](O)C(=O)Nc1c(I)c(C(=O)NC(CO)CO)c(I)c(C(=O)NC(CO)CO)c1I`, for which the activity, negative = inhibition was -8.8% in assay [1] (setting [4]) and 10.5% in assay [1] (setting [5]). For the same compound, the Potency entry in the assay with 3D7, in the assay with 7G8, in the assay with AA1029, in the assay on AS120, in the assay on ATS189 and in the assay with ATS95 was “inactive” throughout. The Potency entry in the assay with C2A, in the assay on CP185 and in the assay on CP191 was “inactive” throughout.

On to `CCOc1ccc(NC(=O)CC(C)O)cc1` (configuration not stated), for which the results for the activity, negative = inhibition in assay [1] (setting [2]) and in [1] (setting [3]) were -3.02% and 4.79%, respectively. Moreover, the Potency result with 3D7, in the assay with 7G8, in the assay on AA1029, in the assay on AS120, in the assay with ATS189 and with ATS95 was “inactive” throughout. Moreover, the Potency result in the assay on C2A, in the assay on CP185 and with CP191 was “inactive” each time.
